# Test results reported in PubChem BioAssay (NCATS).
# Calls of active or inactive are those of the source. Entries that show only a call come without a potency. The call rests on the fitted dose curve; in most records, active means well fitted curve in the direction sought with a large enough effect; inconclusive means small, poorly fitted or top-dose-only effect, or another doubt; inactive means no such curve, though single readings can be large; an effect the other way counts as inactive or inconclusive.
# Test system: not listed separately
# Assay: Validation qHTS assay for inhibitors of Activation Induced Cytidine Deaminase (AID): UDG Counterscreen signal (AID 1347427)
# Settings: biochemical UDG counterscreen, fluorescence signal; series mostly up to 115 µM
# Summary of the method: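 Fluorescence at 560 nm excitation, 665 nm emission reports UDG signal after 250 mM NaOH (2x) addition and 30 min. Enzymes (AID 1 uM, UDG 2 U/mL, at 4/3x) preincubated 10 min with compound, then 4 h with 4x 250 nM DJC20/DJC23 substrate at room temperature.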
row,SMILES,Potency
1,C[C@H](N)Cc1cccc(C(F)(F)F)c1,inactive
2,CO[C@H]1CC=C2CCN3CCC4=C(CC(=O)OC4)[C@]23C1,inactive
3,CC(N)Cc1c[nH]c2ccc(OCc3cccs3)cc12 (centres undefined),inactive
4,NCC(O)c1cc(O)c(O)cc1F (centres undefined),inactive
5,CCCN(CCC)C1CCc2cccc(O)c2C1 (centres undefined),inactive
6,N=C(N)c1ccc(CS(=O)(=O)F)cc1,inactive
7,CC(=O)c1c(O)c(C)c(O)c(Cc2c(O)c3c(c(C(=O)/C=C/c4ccccc4)c2O)OC(C)(C)C=C3)c1O,inactive
8,CC(C)(O)[C@@H]1C2OC(=O)[C@@H]1[C@]1(O)C[C@H]3O[C@]34C(=O)O[C@H]2[C@]14C (tested in a mixture with another compound),inactive

# Molecular target: Single-stranded DNA cytosine deaminase (Homo sapiens) (UniProt Q9GZX7)
# Assay: Validation qHTS assay for inhibitors of Activation Induced Cytidine Deaminase (AID): AID signal (AID 1347429); further: potency means the concentration at half of the fitted maximal effect
# Settings: Recombinant AID, FRET ssDNA deamination with UDG, fluorescence; series mostly up to 115 µM
# Summary of the method: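 Compounds (up to 114 uM final) are tested against AID plus UDG using DJC20/DJC23 FRET substrate. Reactions incubate 4 hr at room temperature, receive NaOH for 30 min, and are read at Ex 540/Em 590 nm.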
# Sequence of Single-stranded DNA cytosine deaminase (Homo sapiens) (Q9GZX7 whole entry, looked up): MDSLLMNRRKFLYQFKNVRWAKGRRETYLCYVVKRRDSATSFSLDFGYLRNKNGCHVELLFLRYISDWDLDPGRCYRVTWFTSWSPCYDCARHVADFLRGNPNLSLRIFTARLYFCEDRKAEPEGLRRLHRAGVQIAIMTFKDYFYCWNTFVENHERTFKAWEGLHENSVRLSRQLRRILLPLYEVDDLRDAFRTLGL
row,SMILES,Potency
1,CC(=O)OCC1=C(C(=O)O)N2C(=O)[C@@H](NC(=O)CCC[C@@H](N)C(=O)O)[C@H]2SC1,inactive
2,Cc1o[nH]c(=O)c1CC(N)C(=O)O (centres undefined),inactive
3,NC(Cc1cc(O)c(O)cc1O)C(=O)O (centres undefined),3.98 µM (active)
4,CCCN1CCc2cc(O)cc3c2[C@H]1Cc1ccc(O)c(O)c1-3,inactive
5,O=C1C=CC(=O)C=C1,inactive
6,NC(N)=Nc1ccc2[nH]c3c(c2c1)C[C@@]1(O)[C@H]2Cc4ccc(O)c5c4[C@@]1(CCN2CC1CC1)[C@H]3O5,79.4 µM (active)
7,NC(CCCCCP(=O)(O)O)C(=O)O (centres undefined),inactive
8,CC(C)NP(=O)(NC(C)C)OP(=O)(NC(C)C)NC(C)C,inactive
9,COc1ccc2[nH]cc(CCN)c2c1,inactive
10,Cc1[nH]c2ccc(O)cc2c1CCN,inactive
11,NNC(N)=O,inactive
